Test results reported in PubChem BioAssay (NCI).
The panel holds about 83,000 compounds, 20% with a hit somewhere; the sample as a whole holds those more often.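 Treatment: one concentration, 48 hours, 96-well format. Scoring: percent growth, with anything below 10 considered active.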 A number with no mark means an inactive call. Calls of active or inactive are those of the source.

system: MDA-MB-468 breast; test: NCI-60 one-dose screen, 48 h (100 = growth as untreated, 0 = no growth, -100 = all killed); conditions: 10 µM unless noted

Q: Which growth does the source give for `Nc1c(C(=O)Nc2ccccc2)sc2nc3c(cc12)CCCCCC3` here?
A: -25% (active)

Q: Which growth does the source give for `O=C(O)c1ccccc1Oc1cc(-c2ccco2)nc(OCCN2CCOCC2)n1` here?
A: 105%

Q: For `COc1cc(/C=C\c2cc(OC)c(OC)c(OC)c2)cc(NC(=O)/C=C/c2cc(OC)c(OC)c(OC)c2)c1OC`, which growth is on record?
A: 36%

Q: For `N/C(=N\O)c1ccncc1`, which growth is on record?
A: 121%

Q: Which growth does the source give for `C=C1CC/C=C(\C)C(=O)C[C@@H]2[C@@H]1CC2(C)C` here?
A: 79.1%

Q: With `O=C1NC(=O)c2c1c1c3ccccc3[nH]c1c1oc3cc(Br)ccc3c21` as the molecule, how does the growth read?
A: 62.6%

Q: How did the growth turn out when `CCN1CCN(C(=O)[C@]23CC[C@@H](C)[C@H](C)[C@@H]2C2=CC[C@@H]4[C@@]5(C)C/C(=C/c6ccncc6)C(=O)C(C)(C)[C@@H]5CC[C@@]4(C)[C@]2(C)CC3)CC1` was run?
A: -1.64% (active)

Q: Which growth does the source give for `COc1cc(/C=C/C(=O)c2c(-c3ccc(F)cc3)nc3sc(C)nn23)cc(OC)c1OC` here?
A: 23.9%

Q: For `CS(=O)(=O)c1ccc(-c2nn(-c3ccccc3)cc2/C=C/C(=O)c2ccc(Br)cc2)cc1`, which growth is on record?
A: 91.4%

Q: For `CCCCO[C@@H]1C=C2[C@H]3CC(C)(C)C(=O)C[C@]3(C(=O)O[C@@H]3O[C@H](CO[C@@H]4O[C@H](CO)[C@@H](OC5OC(C)C(O)C(O)C5O)[C@H](O)[C@H]4O)[C@@H](O)[C@H](O)[C@H]3O)CC[C@@]2(C)[C@]2(C)CC[C@H]3C(C)(C)C(=O)CC[C@]3(C)[C@@H]12` (stereo not given in full), which growth is on record?
A: 101%

Q: How did the growth turn out when `O=C(N/N=C1\c2ccccc2-c2cccc(C(=O)O)c21)c1ccc(O)cc1` was run?
A: 90.8%

Q: With `CCCCN(CCCC)Cc1c(C)[nH]c2cc(OC)ccc2c1=O` as the molecule, how does the growth read?
A: 113%

Q: `CNC(=O)CCN1CCN(CC/C=C2\c3ccccc3Sc3ccc(Cl)cc32)CC1` was tested. Which growth did it give?
A: 72.5%

Q: How did the growth turn out when `O=C(O)c1ccc2c(c1)C(=O)c1ccccc1C2=O` was run?
A: -2.97% (active)

Q: With `OCCNCCNc1c2ccccc2nc2ccccc12` as the molecule, how does the growth read?
A: 37.4%

Q: `CCCCn1c(=O)c(-c2cc(-c3ccc(Cl)cc3)nc(-c3ccc(Cl)cc3)c2)cc2cc(C)ccc21` was tested. Which growth did it give?
A: 102%

Q: How did the growth turn out when `O=[N+]([O-])c1ccccc1NCSc1ccc(Cl)cc1` was run?
A: 92.1%

Q: Which growth does the source give for `COc1cc(-c2nn(-c3cccc(NC(=O)Nc4ccc(Cl)c(Cl)c4)c3)cc2-c2ccncc2)ccc1Cl` here?
A: 2.14% (active)

Q: `COc1ccc(/C=C2\SC(=Nc3cc(C)[nH]n3)NC2=O)cc1` was tested. Which growth did it give?
A: 82.6%

Q: With `COc1ccc2c(c1)c(CC(=O)[Se]CCC#N)c(C)n2C(=O)c1ccc(Cl)cc1` as the molecule, how does the growth read?
A: -36% (active)

Q: `N/N=C(\C(=N\N)c1ccccc1)c1ccccc1` was tested. Which growth did it give?
A: 94%

Q: With `O=C1c2c(c3c4ccccc4[nH]c3c3ccc4ccccc4c23)C(=O)N1CCN1CCNCC1` as the molecule, how does the growth read?
A: 76.5%

Q: With `COC(=O)c1nc(-c2ccc(C)cc2)oc1S(=O)(=O)c1ccc(Cl)cc1` as the molecule, how does the growth read?
A: 101%

Q: `O=S(=O)(NCCCNc1nccc(-c2c(-c3cccc(O)c3)nc3occn23)n1)c1ccc(Br)cc1` was tested. Which growth did it give?
A: 96.3%

Q: How did the growth turn out when `O=C(Nc1ccccc1F)Nc1ccccc1Cl` was run?
A: 76%

Q: `CCN(CCCNc1cc2c(c(N)c1S(=O)(=O)O)C(=O)c1ccccc1C2=O)c1ccccc1` was tested. Which growth did it give?
A: 89%

Q: `NC(N)=NS(=O)(=O)c1ccc(N=Nc2c(N)nn(-c3ccc([N+](=O)[O-])cc3[N+](=O)[O-])c2N)cc1` was tested. Which growth did it give?
A: 106%

Q: `C#CC[C@@H]1C[C@]2(C)[C@H]3CC=C4[C@H]5[C@@H](C)[C@H](C)CC[C@]5(C(=O)NCCCCN)CC[C@@]4(C)[C@]3(C)CC[C@H]2C(C)(C)[C@H]1OC(C)=O` was tested. Which growth did it give?
A: 81%

Q: With `NNc1nnc2nc(Nc3ccccc3)nc(Nc3ccc(S(N)(=O)=O)cc3)n12` as the molecule, how does the growth read?
A: 126%

Q: With `CCCNC(=O)Oc1ccc(/C(=C(/C)Cc2ccc(OC)cc2)c2ccc(OCCCN(C)C)cc2)cc1` as the molecule, how does the growth read?
A: 73.6%

Q: With `COc1ccc2c(c1)Nc1ccccc1S2` as the molecule, how does the growth read?
A: 104%

Q: For `CCOC(=O)c1cc(C#N)n2ccc3ccccc3c12`, which growth is on record?
A: 98.4%

Q: With `O=CNCCc1ccccc1` as the molecule, how does the growth read?
A: 97.8%

Q: How did the growth turn out when `NC(=O)c1ccc(Br)o1` was run?
A: 103%

Q: For `C=CC(=O)Nc1cccc(-c2nc(SC)nc(Nc3cccc(OC)c3)c2C#N)c1`, which growth is on record?
A: 69.7%

Q: With `CCOc1cc2c(cc1OCC)C(c1cc(C)c(O)c(C)c1)NCC2` (stereo not given) as the molecule, how does the growth read?
A: 102%

Q: With `Cc1cc(C)c(-c2c(O)c(Br)c(-c3c(C)cc(C)c(Br)c3C)c(O)c2Br)c(C)c1Br` as the molecule, how does the growth read?
A: 48.9%

Q: With `NC(=O)c1cc2c3ccccc3ccn2c1-c1ccccc1` as the molecule, how does the growth read?
A: 17.5%

Q: `C[C@]12CC[C@H]3[C@@H](CC=C4C[C@@H](O)CC[C@@]43C)[C@@H]1CC[C@@H]2C(=O)C/C=N/O` was tested. Which growth did it give?
A: 90.2%

Q: Which growth does the source give for `COc1ccc(C[C@H](N)C(=O)N[C@@H]2[C@@H](CO)OC(n3cnc4c(N(C)C)ncnc43)[C@@H]2O)cc1` (stereo not given in full) here?
A: -70.8% (active)
